# Screens deposited in PubChem BioAssay by several laboratories.
# Mtb UGM inh = blocks M. tuberculosis UGM enzyme; actives 0.06% (n = 320,000); P9WIQ1; inhibition, % at 10 µM; purified UGM, fluorescence polarization probe displacement; in the data active = inhibition above about 10%, passing the limit was not always enough; inconclusive = no clear call, values can overlap the other calls
# Target sequence (P9WIQ1 whole entry, looked up): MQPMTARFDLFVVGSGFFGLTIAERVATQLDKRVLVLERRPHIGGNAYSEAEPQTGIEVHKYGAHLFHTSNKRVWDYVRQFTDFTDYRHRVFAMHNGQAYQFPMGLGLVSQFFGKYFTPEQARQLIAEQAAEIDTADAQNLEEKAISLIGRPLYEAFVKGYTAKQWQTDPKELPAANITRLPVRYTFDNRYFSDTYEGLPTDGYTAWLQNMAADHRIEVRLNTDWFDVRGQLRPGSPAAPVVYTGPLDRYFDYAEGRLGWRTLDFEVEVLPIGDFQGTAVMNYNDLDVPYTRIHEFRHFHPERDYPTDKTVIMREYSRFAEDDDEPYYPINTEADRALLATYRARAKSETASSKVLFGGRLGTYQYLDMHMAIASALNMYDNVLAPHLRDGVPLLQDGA
# PrP 5UTR inh = suppresses PrP 5' UTR mRNA reporter expression; cell-based PrP 5' UTR mRNA reporter, plate reader; inhibition, % (test concentration not listed); actives 0.35% (n = 340,000); in the data active = inhibition above about 52%; also: 0 = median of the neutral control wells
# SSB-PriA inh = inhibitors of Klebsiella pneumoniae PriA binding to SSB C-terminal tail. AlphaScreen SSBct-PriA binding, biotinylated peptide. inhibition, % at 33 µM. actives 0.6% (n = 430,000). AID 1272365; in the data active = inhibition mostly above about 37%, no sharp cut-off; inactive = mostly below about 20%;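 also: plate controls were negative control peptide for no effect and reference peptide for full effect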
# Rv3671c inh = inhibitors of M. tuberculosis serine protease Rv3671c; inhibition, % at 5.96 µM; actives 0.048% (n = 320,000); in the data active = inhibition above about 38%;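 also: extracellular domain of Rv3671c used as enzyme; 0% = enzyme with DMSO and 100% = no enzyme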
# FadD28 FP inh = inhibitors of Mycobacterium tuberculosis FadD28 bisubstrate binding; FadD28 bisubstrate probe binding, fluorescence polarization; inhibition, % at 12.5 µM; actives 0.22% (n = 360,000); in the data active = inhibition above about 8.5%, passing the limit was not always enough; inconclusive = no clear call, values can overlap the other calls
# PrPC TRFRET = reduces human prion protein on the cell surface; P04156; cell surface PrPC, TR-FRET read-out; inhibition, % at 13.8 µM; actives 0.43% (n = 370,000); AID 720596; in the data active = inhibition above about 24%; also: 0% = median of the test wells and 100% = reference compound wells
# PrP UTR cherry = prion 5' UTR mRNA inhibition, cherry-pick retest. shares compounds with PrP 5UTR inh. cell-based prion protein 5' UTR reporter, plate reader. inhibition, % at 2.5 µM. actives 48% (n = 1,100). AID 504592; in the data active = inhibition above about 54%; inconclusive = no clear call, values can overlap the other calls
# * hit, by the source's call; ? = inconclusive; . = no result shown. In the library only some 1.2% were active in any assay of this set; here they are far more common.
SMILES,Mtb UGM inh,PrP 5UTR inh,SSB-PriA inh,Rv3671c inh,FadD28 FP inh,PrPC TRFRET,PrP UTR cherry
COC(=O)C1C(O)=C(C=Nc2ccc3ccccc3c2)C(=O)CC1(C)C (centres undefined),2.0,80.4*,-4.7,-6.0,-1.2,5.0,9.1
Cc1ccc(NC(=O)c2cc3ccccc3o2)cc1S(=O)(=O)N(C)C,.,-97.7,-13.3,.,-1.8,-0.2,.
Cc1ccccc1NC(=S)NCc1ccc2c(c1)cc(C)n2C,-1.1,-21.1,35.7,-6.3,0.8,12.9,.
Cc1ccc(N2CCn3c(SCC(=O)NCC4CCCO4)nnc32)cc1 (centres undefined),.,.,-1.0,.,.,.,.
CCOC(=O)C1Nc2ccc(Br)cc2C2C=CCC12 (centres undefined),0.4,-23.8,2.1,-4.1,-1.8,-9.9,.
O=C(Nc1ccccc1-c1cn2ccccc2n1)c1cncc(Br)c1,.,.,-18.0,.,.,.,.
CON=CCC(=O)c1ccc([N+](=O)[O-])c(CS(=O)(=O)c2ccc(Cl)cc2)c1,.,.,-3.1,.,.,.,.
CCOc1ccccc1OCCCC(=O)N1CCN(S(=O)(=O)c2ccc(Cl)cc2)CC1,-1.5,87.2*,-1.6,-2.7,-2.6,-6.1,-10.4
CN(C)CCCOC(=O)c1sc2ccccc2c1Cl,0.6,-24.0,-2.9,-4.7,-0.4,9.7,.
O=C(NNC(=O)c1cccs1)c1ccco1,1.1,64.4*,-4.3,-6.7,1.5,-2.8,88.4*
COc1cc2c(c(OC)c1OC)-c1ccc(OC)c(=O)cc1[C@@H](N(C)CC#CCO)CC2,-0.5,80.2*,0.3,1.1,0.4,-7.5,90.8*
CCC1(O)C(=O)OCc2c1cc1n(c2=O)Cc2cc3cc(O)ccc3nc2-1 (centres undefined),.,22.7,-0.3,.,-2.7,-15.7,.
O=C(NCc1nc2ccccc2[nH]1)C1CN(S(=O)(=O)C2CC2)C1,.,.,-4.0,.,.,.,.
COC(=O)CCC(=O)NC(=S)Nc1sc(C)c(C)c1C(N)=O,0.7,67.4*,-11.4,-1.2,-2.8,8.7,85.5*
Cc1nnc(Cl)c2nn(-c3ccccc3F)c(C)c12,-0.3,-19.3,-18.3,-11.8,-3.9,-0.9,.
C/C(=N\Nc1nc(N2CCCCC2)nc(N2CCOCC2)n1)c1ccccc1O,-1.6,80.6*,.,-3.1,0.8,-6.7,11.1
N#CC1=C(N)Oc2cc(N)ccc2C1c1cccc(F)c1 (centres undefined),0.8,-19.7,6.5,-2.9,-0.3,7.7,.
O=C(OCC(F)(F)F)c1cccc(COc2ccc3ccccc3c2)c1,2.9,62.9*,-92.3,-8.1,-4.8,-4.0,66.0*
c1c2c(cc3sc(N4CCOCC4)nc13)OCCO2,1.2,56.1*,-5.9,-5.3,-3.1,2.8,?
COc1cc2[nH]c(=O)n(C3CCCCC3)c(=O)c2cc1OC,0.7,-5.6,-12.6,9.7,-3.2,0.6,.
COc1cccc(C=NNc2ccc(S(=O)(=O)Nc3ccccc3C(=O)O)cc2[N+](=O)[O-])c1O,.,.,18.6,.,.,.,.
CSC(=Nc1ccccc1)N=C(SCc1ccccc1)N(C)C,.,73.6*,-12.9,.,-1.0,-11.3,39.1
O=C(NC(=S)Nc1ccccc1N1CCOCC1)c1sc2ccccc2c1Cl,1.1,-16.9,-6.1,-3.4,0.3,7.7,.
Cc1ccccc1-c1cc(=O)c2c(O)cccc2o1,0.1,2.2,5.2,1.2,-0.7,-1.6,.
Oc1ccc(/C=C/c2ccc3ccccc3n2)cc1,0.0,57.3*,-20.6,0.4,-1.6,3.7,?
SMILES,Mtb UGM inh,PrP 5UTR inh,SSB-PriA inh,Rv3671c inh,FadD28 FP inh,PrPC TRFRET,PrP UTR cherry
O=C(N/N=C/c1cc(O)ccc1Br)c1cccnc1,-1.1,-1.5,.,17.4,-2.4,3.2,.
COc1ccc(NC(=O)Cn2c(C)nc3c(sc4ccccc43)c2=O)cc1Cl,.,.,-11.0,.,.,.,.
CCOc1ccc(/C=N\NC(=O)c2[nH]nc(-c3ccccc3)c2C)cc1,.,.,2.0,.,.,.,.
COc1ccc(C(C#N)=C2C=CC(=NO)C(C)=C2Cl)cc1,.,71.3*,4.0,.,-5.8,1.4,-34.9
N#CNC(=Nc1ccccc1)SCc1ccc(C(=O)O)cc1,-0.4,-12.1,-12.3,3.1,-1.9,-1.8,.
CCOC(=O)Cc1[nH]nc2c1C(c1ccsc1)C(C#N)=C(N)O2 (centres undefined),0.3,53.0*,-17.6,3.7,0.8,1.3,-9.5
Cc1ccc(C(=O)NN=Cc2ccc([N+](=O)[O-])s2)cc1,.,.,-13.3,.,.,.,.
Cn1c2ccccc2c(=O)c2cc(C#CC3(O)CCCCC3)ccc21,1.1,65.3*,-3.3,-1.9,-0.7,-3.3,34.5
NC(=O)CC(NC(=O)Cc1cccc2ccccc12)c1ccc(NCc2ccccc2)c([N+](=O)[O-])c1 (centres undefined),2.8,-25.4,7.0,-1.1,-2.2,-11.7,.
O=C(NCC1CCN(Cc2ccco2)CC1)C(=O)Nc1ccc2c(c1)OCO2,.,.,-14.0,.,.,.,.
CC1=CC2OC3CC4OC(=O)C=CC=CC(=O)OCCC(C)C(O)C(=O)OCC2(CC1O)C4(C)C31CO1 (centres undefined),.,93.6*,.,.,-2.1,.,97.0*
COc1ccc(/C=C2\CCc3c2nc2ccccc2c3C(=O)O)cc1OC,3.0,-10.3,-9.7,-3.7,2.4,-14.7,.
Cc1ccccc1C(=O)NNC(=O)C12CC3CC(CC(C3)C1)C2,-2.1,87.8*,-2.1,-11.2,-0.9,7.9,-15.9
Cc1ccnc(NC(=O)c2cc3ccccc3o2)c1,3.6,58.3*,-15.5,-5.0,-1.5,0.3,?
Cc1cccc(Nc2ccc(S(=O)(=O)N3CCOCC3)cc2[N+](=O)[O-])c1,1.1,-10.1,37.2,-6.8,-1.5,-30.2,.
COc1ccc2c(c1OC)c(=O)n1c3ccc(OC(C)C(=O)NCCCN4CCOCC4)cc3c3ccnc2c31 (centres undefined),-1.6,54.2*,21.1,-12.2,-5.4,.,7.5
Cc1nc(NC(=O)C2CCN(c3cc(-n4ccc5ccccc54)ncn3)CC2)sc1C,.,.,-2.0,.,.,.,.
N=c1cc(N2CCCCC2)nc(N)n1O,.,.,-5.5,.,.,.,.
CCN(CC)c1ccc2c(cc1=O)[C@@H](NC)CCc1cc(OC)c(OC)c(OC)c1-2,2.8,80.3*,-2.2,-5.0,0.1,-6.0,81.5*
O=C(Nc1cccc(O)c1)c1cc(-c2ccc3c(c2)OCO3)on1,-3.6,58.2*,-7.7,-48.9,-5.2,7.7,?
COc1cccc(CNC(=O)Cn2cnc(C)cc2=O)c1,.,.,-11.0,.,.,.,.
Cc1sc(NC(=S)NC(=O)CCc2ccccc2)c(C(N)=O)c1C,-0.5,54.5*,1.8,-7.8,-2.6,14.9,81.1*
Cc1nc(C)n(C(C)CNC(=O)c2ccco2)n1 (centres undefined),1.4,60.7*,-1.8,.,3.5,-2.1,3.5
CCC1SC(CC)C(=O)N(CC(=O)NCc2ccc(F)cc2)C1=O (centres undefined),4.0,78.1*,7.3,-4.6,-1.3,2.8,-19.3
COc1ccccc1N1CCN(CCNC(=O)COc2ccc(Cl)cc2Cl)CC1,.,.,-14.0,.,.,.,.
COc1ccc(/C=C2\Oc3cc(OCC(=O)N4CCC[C@H]4C(=O)O)ccc3C2=O)c(OC)c1,-1.8,-8.7,-4.1,-7.9,-4.2,.,.
CC(=O)OC(C)(C)/C=C/C(=O)[C@](C)(O)[C@H]1[C@H](O)C[C@@]2(C)[C@@H]3CC=C4[C@H](C[C@H](O)C(=O)C4(C)C)[C@]3(C)C(=O)C[C@]12C,.,79.2*,.,.,-0.3,.,88.1*
COc1cc(C)ccc1OCC(=O)OCC(=O)c1[nH]c(C)c(C(C)=O)c1C,0.1,-20.6,7.0,2.5,-0.3,7.6,.
